Drawing on PubChem BioAssay, this text covers composite z-score and z-score for 14 molecules.

Structures are written as SMILES. The source made the active and inactive calls.

Assay [1] is described as follows: compounds binding Alexa647 anti-His antibody – biochemical, small-molecule microarray, 635 nm fluorescence, artefact control for SMM control protein annotation, primary screen (AID 1128).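 Also: score merges feature fluorescence with signal-to-noise for each printed compound spot.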 The settings on record: higher = more signal.
The subject of assay [2] is Human papillomavirus type 1a E7 protein (residues 1-88). Kind of assay: HPV1a E7 small-molecule binders, primary screen, biochemical, small-molecule microarray, residues 1-88, 635 nm (AID 1129). The settings on record: small-molecule microarray binding, fluorescence 635 nm; higher = more signal.
The target in assay [3] is Focal adhesion kinase 1 (Homo sapiens) (UniProt Q05397). Kind of assay: PTK2 protein binding on printed compound slides – biochemical, small-molecule microarray, 635/667 nm fluorescence, BSA, DTT, primary screen (AID 1130).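 Also: composite of spot emission at 667 nm and signal to noise over triplicate slides.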 The settings on record: 635 nm fluorescence, higher = more signal.
Sequence of Focal adhesion kinase 1 (Homo sapiens) (Q05397 whole entry, looked up): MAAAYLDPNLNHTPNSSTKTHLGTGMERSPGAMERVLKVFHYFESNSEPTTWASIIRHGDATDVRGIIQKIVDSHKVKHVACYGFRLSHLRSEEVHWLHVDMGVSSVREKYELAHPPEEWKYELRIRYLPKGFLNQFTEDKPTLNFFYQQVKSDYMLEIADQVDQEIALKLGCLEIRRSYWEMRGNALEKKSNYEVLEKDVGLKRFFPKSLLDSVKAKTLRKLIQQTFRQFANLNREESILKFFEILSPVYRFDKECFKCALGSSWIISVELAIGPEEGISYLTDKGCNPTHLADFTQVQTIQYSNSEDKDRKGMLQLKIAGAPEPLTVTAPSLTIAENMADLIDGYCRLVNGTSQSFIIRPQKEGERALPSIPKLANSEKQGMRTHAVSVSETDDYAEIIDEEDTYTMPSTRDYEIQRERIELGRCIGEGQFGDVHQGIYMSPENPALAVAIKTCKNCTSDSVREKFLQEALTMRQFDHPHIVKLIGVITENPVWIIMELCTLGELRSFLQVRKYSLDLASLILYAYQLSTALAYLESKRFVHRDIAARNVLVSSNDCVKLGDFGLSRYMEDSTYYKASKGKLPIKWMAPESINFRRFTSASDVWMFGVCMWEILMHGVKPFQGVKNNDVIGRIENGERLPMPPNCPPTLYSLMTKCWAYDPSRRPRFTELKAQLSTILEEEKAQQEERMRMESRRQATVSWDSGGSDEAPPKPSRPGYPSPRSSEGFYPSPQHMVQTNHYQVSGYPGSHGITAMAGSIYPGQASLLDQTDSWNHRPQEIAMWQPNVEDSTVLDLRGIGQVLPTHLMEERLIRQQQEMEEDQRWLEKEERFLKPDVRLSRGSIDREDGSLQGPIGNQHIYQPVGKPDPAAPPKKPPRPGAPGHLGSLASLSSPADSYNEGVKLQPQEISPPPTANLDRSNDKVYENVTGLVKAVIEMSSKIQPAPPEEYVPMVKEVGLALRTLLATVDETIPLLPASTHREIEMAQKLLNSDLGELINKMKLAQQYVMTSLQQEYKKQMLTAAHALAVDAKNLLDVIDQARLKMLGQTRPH
For assay [4], the system named is Fibrinogen (Alexa647-labelled). The assay can be described thus: Alexa647-fibrinogen binding to printed small molecules – biochemical, small-molecule microarray, 635/667 nm fluorescence, artefact control for SMM control-protein annotation, profiling panel (AID 1131).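 Also: z-score merges 667 nm fluorescence with per-spot signal-to-noise over triplicate slides.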 The note with it: fibrinogen-A647 binding fluorescence, higher = more signal.
In assay [5] the target is Follistatin (Homo sapiens) (UniProt P19883). Kind of assay: FST protein binding to printed compounds – biochemical, small-molecule microarray, 635/667 nm fluorescence, primary screen (AID 1132). The note with it: 635 nm fluorescence, higher = more signal.
Sequence of Follistatin (Homo sapiens) (P19883 whole entry, looked up): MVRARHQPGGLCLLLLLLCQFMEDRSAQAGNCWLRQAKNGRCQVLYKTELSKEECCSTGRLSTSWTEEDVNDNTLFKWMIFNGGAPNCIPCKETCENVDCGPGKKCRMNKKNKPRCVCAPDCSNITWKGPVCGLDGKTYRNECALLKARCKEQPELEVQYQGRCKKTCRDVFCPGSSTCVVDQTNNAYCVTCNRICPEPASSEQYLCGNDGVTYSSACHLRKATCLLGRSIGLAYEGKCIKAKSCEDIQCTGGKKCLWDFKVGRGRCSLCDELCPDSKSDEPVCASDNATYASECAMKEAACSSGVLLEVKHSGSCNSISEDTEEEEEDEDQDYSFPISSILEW
In assay [6] the target is Fibroblast growth factor 2 (Homo sapiens) (UniProt P09038). The assay can be described thus: basic fibroblast growth factor binding to printed compounds – biochemical, small-molecule microarray, 635/667 nm fluorescence, primary screen (AID 1133). The note with it: FGF2, fluorescence 635/667, higher = more signal.
Sequence of Fibroblast growth factor 2 (Homo sapiens) (P09038 whole entry, looked up): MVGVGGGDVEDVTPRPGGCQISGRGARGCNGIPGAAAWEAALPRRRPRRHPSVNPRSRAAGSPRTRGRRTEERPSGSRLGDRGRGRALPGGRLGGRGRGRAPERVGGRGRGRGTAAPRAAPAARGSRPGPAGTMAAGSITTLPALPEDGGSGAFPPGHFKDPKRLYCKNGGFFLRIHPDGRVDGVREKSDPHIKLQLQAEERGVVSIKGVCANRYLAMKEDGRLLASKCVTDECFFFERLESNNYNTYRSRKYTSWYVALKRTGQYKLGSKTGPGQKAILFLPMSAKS
Assay [7] can be described thus: JC-1 mitochondrial potential readout, lung cancer cells – cell-based, A549, JC-1 fluorescence, basal, 24 h, 100 nL, profiling panel (AID 1138).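 Also: A549 lung adenocarcinoma cells under basal conditions with no added stimulus; test concentration not given here.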 The settings on record: higher = more signal.
Assay [8] concerns Lefty1. Kind of assay: Lefty1 protein binding to printed compounds – biochemical, small-molecule microarray, 635/667 nm fluorescence, primary screen (AID 1139). The settings on record: fluorescence 635/667, higher = more signal.
The test system of assay [9] is wheat germ agglutinin (Triticum aestivum), Alexa647-labelled. The assay can be described thus: Alexa647-WGA lectin binding to printed small molecules – biochemical, small-molecule microarray, 635/667 nm fluorescence, artefact control for SMM control-protein annotation, profiling panel (AID 1140).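 Also: score merges 667 nm feature emission with signal to noise over triplicate slides.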 The settings on record: WGA-A647 binding, 635 nm fluorescence, higher = more signal.

Assay [10] deals with Luciferin 4-monooxygenase (Photinus pyralis) (UniProt P08659). The assay can be described thus: inhibition of purified Photinus pyralis luciferase – biochemical, luminescence, purified enzyme, 2006 set, primary screen (AID 1141).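 Also: cell-free assay with purified firefly luciferase at 100 ng per well in PBS; test concentration not given here.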 The note with it: purified firefly luciferase, SteadyGlo luminescence, 30 min; higher = more signal, called active from +8 up or from −8 down.
Sequence of Luciferin 4-monooxygenase (Photinus pyralis) (P08659 whole entry, looked up): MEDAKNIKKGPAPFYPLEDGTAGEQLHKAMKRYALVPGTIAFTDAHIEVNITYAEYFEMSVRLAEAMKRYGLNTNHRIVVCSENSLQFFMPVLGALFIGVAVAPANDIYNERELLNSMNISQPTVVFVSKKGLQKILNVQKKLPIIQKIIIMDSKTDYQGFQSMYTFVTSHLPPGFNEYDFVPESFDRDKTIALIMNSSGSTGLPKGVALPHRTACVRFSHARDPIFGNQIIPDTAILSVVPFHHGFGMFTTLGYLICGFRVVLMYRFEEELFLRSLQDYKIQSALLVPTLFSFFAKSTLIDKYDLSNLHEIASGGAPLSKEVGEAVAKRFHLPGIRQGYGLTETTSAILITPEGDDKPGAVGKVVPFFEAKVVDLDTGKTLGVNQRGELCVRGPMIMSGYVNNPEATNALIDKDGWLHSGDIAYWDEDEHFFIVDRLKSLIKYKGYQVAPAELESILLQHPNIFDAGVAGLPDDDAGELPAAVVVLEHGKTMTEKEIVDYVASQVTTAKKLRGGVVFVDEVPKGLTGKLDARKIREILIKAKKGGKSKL

Take `CC(CCN1CCCc2nc(C)c(C)cc21)=NO[C@@H](C)c1cc(-c2c(C)cc(C)cc2C)no1`: the composite z-score worked out at 1.4 in assay [1]; 0.314 in assay [2]; 0.514 in assay [3]; 0.745 in assay [4]; 0.427 in [5]; 0.388 in [6]. Also, the composite z-score in [8] amounted to 0.643; in assay [9], 0.605. For the same molecule, the z-score was 1.91 in assay [7] and 0.0678 (inactive) in assay [10].

For the molecule `CCOC(=O)[C@H](CC(C)C)NC(=O)CCC1CC(OC(=O)NCc2ccc3c(c2)OCO3)CC2(CCCC(COC(=O)NCC(c3ccccc3)c3ccccc3)O2)O1` (stereo not given in full), the composite z-score in assay [1] is 0.423; in assay [2], 0.572; in [3] it was -0.2; in [4] it was 0.683; in assay [5], 0.669; in [6] it was 0.191. The composite z-score in assay [8] stood at 1.32; in assay [9] it was 0.61. The z-score is -0.025 in assay [7] and 0.864 (inactive) in assay [10].

With `CCCNC(=O)OC[C@H]1O[C@H](CCON=C(C)CCC(=O)OC[C@H]2O[C@H](c3ccccc3)C=C[C@@H]2Oc2ccc(OC)cc2)C=C[C@@H]1Oc1ccc(OC)cc1`, the composite z-score in assay [1] is 2.6; in assay [2], -1.45; in assay [3] it was -0.447; in assay [4], -0.467; in [5], -0.342; in assay [6], -0.273. Also, the composite z-score is 0.171 in assay [8] and 0.619 in assay [9]. Further, the values for the z-score in [7] and in [10] were 0.424 and 1 (inactive), respectively.

As to `Cn1c(=O)n2n(c1=O)[C@H]1[C@H](O)[C@@H]3O[C@@H]3C(=O)[C@H]1CC2`, the composite z-score was -0.0542 in assay [1]; 0.827 in [2]; -0.515 in assay [3]; 0.289 in assay [4]; 0.537 in assay [5]; 0.348 in [6]. Further, the composite z-score in assay [8] was 0.455; in assay [9], 0.138. Further, the results for the z-score in [7] and in assay [10] were -0.572 and -0.28 (inactive), respectively.

Turning to `CC(C)=CCCC(C)=CCON=C1C[C@@H](O)[C@@H](O)[C@@H]2[C@@H]3C(=O)N(c4cccc(Oc5ccccc5)c4)C(=O)[C@@H]3CC[C@@H]12`, the composite z-score in assay [1] was 0.0079; in [2], 0.929; in assay [3], 1.58; in [4], 0.589; in assay [5], 0.612; in assay [6], 0.207. Further, the composite z-score in assay [8] was 0.514; in [9], 0.0969. The z-score in [7] is -0.82; in assay [10], 0.775 (inactive).

For the molecule `CCOC(=O)[C@H](Cc1ccccc1)NC(=O)CCC1CC(OC(=O)NCc2ccc3c(c2)OCO3)CC2(CCCC(COC(=O)NCCc3ccccc3OC)O2)O1` (stereo not given in full), the composite z-score in [1] worked out at 0.969; in [2] it was 1.2; in [3] it was 0.492; in assay [4], 1; in assay [5], 1.07; in assay [6], 1.32. The composite z-score worked out at 1.36 in [8] and 0.63 in assay [9]. Moreover, the z-score in assay [7] is -0.654; in [10], 0.274 (inactive).

Take `COc1ccc(COC(=O)NN=C2C[C@@H](O)[C@@H](O)[C@@H]3[C@@H]4C(=O)N(c5ccc(F)cc5F)C(=O)[C@@H]4CC[C@H]23)cc1`: the composite z-score in assay [1] is 0.524; in assay [2], -0.199; in assay [3], 0.168; in [4], 0.89; in assay [5] it was -0.469; in assay [6], 0.0314. Moreover, the composite z-score is -0.773 in assay [8] and 0.4 in assay [9]. The z-score was -0.654 in assay [7] and 0.732 (inactive) in assay [10].

For `COC(=O)CC=C[C@@H](C)[C@@H](C=NOC[C@H]1O[C@H](c2ccccc2)C=C[C@@H]1Oc1ccc(OC)cc1)NS(=O)(=O)c1ccc(C)cc1`, the composite z-score in assay [1] was -1.16; in assay [2] it was -1.1; in [3], -0.217; in assay [4] it was -0.85; in assay [5], -1.04; in [6], -0.528. Besides, the composite z-score in assay [8] is -1.11; in assay [9], -0.542. For the same molecule, the z-score was -0.173 in [7] and 0.847 (inactive) in assay [10].

In the case of `C=CC[C@@H]1C=C[C@H](ON=C2[C@H]3CCn4c(=O)n(-c5ccccc5)c(=O)n4[C@H]3[C@H](O)[C@@H]3O[C@H]23)[C@@H](CO)O1`, the composite z-score in assay [1] is 3.31; in assay [2], -0.542; in assay [3], -0.118; in [4], 0.626; in assay [5], 0.489; in assay [6], 0.095. Moreover, the figures for the composite z-score in [8] and in [9] were 0.96 and -0.0168, respectively. Moreover, the figures for the z-score in [7] and in assay [10] were -0.544 and 0.845 (inactive), respectively.

Regarding `C#CCCCON=C1[C@H]2CCn3c(=O)n(-c4ccccc4)c(=O)n3[C@H]2[C@H](O)[C@@H]2O[C@H]12`, the composite z-score in [1] was determined as 0.303; in assay [2], 0.875; in assay [3], 0.093; in assay [4] it was 0.436; in assay [5] it was 0.295; in [6], 0.27. The composite z-score in [8] worked out at 0.66; in [9], 0.107. In addition, the z-score is 0.94 in assay [7] and -1.32 (inactive) in [10].

As to `CCOC(=O)[C@H](Cc1ccccc1)NC(=O)CCC1CC(OC(=O)NCc2ccc3c(c2)OCO3)CC2(CCCC(COC(=O)NCCC(C)C)O2)O1` (stereo not given in full), the composite z-score in [1] was 0.408; in [2] it was 0.57; in assay [3], 0.234; in assay [4] it was 0.894; in [5], 0.443; in assay [6], 1.06. The composite z-score in assay [8] is 0.722; in assay [9], 0.531. Moreover, the values for the z-score in [7] and in [10] were -0.549 and 0.906 (inactive), respectively.

With `COc1ccc(O[C@H]2C=C[C@@H](c3ccccc3)O[C@@H]2CON=C(C)CCC(=O)OC[C@H]2O[C@H](c3ccccc3)C=C[C@@H]2Oc2ccc(OC)cc2)cc1`, the composite z-score in assay [1] was 0.704; in assay [2], -2.01; in assay [3], -0.204; in assay [4] it was -0.218; in assay [5], -0.174; in assay [6], -0.922. Moreover, the composite z-score in assay [8] is -0.162; in assay [9], -1.13. The values for the z-score in assay [7] and in assay [10] were 0.0976 and 1.27 (inactive), respectively.

Consider `CC(C)C[C@H](NC(=O)CCC1CC(OC(=O)NCc2cccc3ccccc23)CC2(CCCC(COC(=O)NCc3ccccc3)O2)O1)C(=O)NCC(c1ccccc1)c1ccccc1` (stereo not given in full), for which the composite z-score is 0.231 in assay [1]; 1.13 in [2]; 0.383 in [3]; 0.803 in assay [4]; 0.909 in [5]; 1.27 in assay [6]. Also, the composite z-score in assay [8] is 1.07; in assay [9], 0.493. In addition, the z-score in assay [7] was 1.09; in [10] it was 0.43 (inactive).

For `O=C1CCCC=C1C(O)CCOC(c1ccccc1)(c1ccccc1)c1ccccc1` (stereo not given), the composite z-score in [1] is -0.545; in [2], -0.228; in assay [3], -0.0057; in assay [4], -0.302; in assay [5], 0.0573; in assay [6], 0.058. Moreover, the results for the composite z-score in assay [8] and in [9] were 0.458 and -0.129, respectively. Also, the z-score is -0.228 in [7] and -0.395 (inactive) in assay [10].
